Screening results (PubChem)
Most compounds without a hit are left out; they make up all but 4% or so of the library.
Glioma ERSR ind: ER stress response induction in glioma; Potency, µM, inactives show at the top dose activation, hits mostly activators; U87-MG GRP78 promoter luciferase reporter, 16 h; 420,000 tested, 0.02% active; active = well fitted activation curve with a large enough effect; note: potency is the fitted concentration of half-maximal effect; series mostly up to about 76 µM; % of control where 0% means no effect; nearly all actives have a fitted effect of over 35% in size
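ERSR induction read as luciferase luminescence (Bright-Glo, 10 min at room temperature) in stably transfected human U87-MG glioma cells exposed to compounds for 16 h, using GRP78 as sensor.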
TRHR enhancer: allosterically enhances the human TRH receptor. 360,000 tested, 0.66% active. AID 493056. TRHR cells, fluo-8 calcium fluorescence, EC20 TRH enhancement. P34981. enhancement, % at 2 µM; in the data active = enhancement above about 30%; note: 0% is about no effect
Target sequence (P34981 whole entry, looked up): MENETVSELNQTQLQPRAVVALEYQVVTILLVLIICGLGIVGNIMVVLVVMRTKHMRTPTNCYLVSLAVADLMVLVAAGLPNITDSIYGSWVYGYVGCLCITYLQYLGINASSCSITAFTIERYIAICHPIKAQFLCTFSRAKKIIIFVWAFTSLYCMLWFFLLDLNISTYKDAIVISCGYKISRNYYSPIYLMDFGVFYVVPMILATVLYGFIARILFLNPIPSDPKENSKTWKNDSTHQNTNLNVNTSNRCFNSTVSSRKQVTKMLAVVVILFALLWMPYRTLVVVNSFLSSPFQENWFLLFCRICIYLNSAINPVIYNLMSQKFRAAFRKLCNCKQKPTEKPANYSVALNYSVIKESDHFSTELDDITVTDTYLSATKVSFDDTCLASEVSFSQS
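TRHR-expressing cells loaded with fluo-8 calcium dye were read kinetically (ex 480/em 530) during compound addition, then stimulated with an EC20 of TRH (10 nM final). Enhancement of the Gq-mediated intracellular calcium response was scored.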
D1 PAM: potentiators of human D1 dopamine receptor. HEK293 TREx D1 cells, calcium flux, dopamine EC20 potentiation. potentiation, % at 10 µM. 360,000 tested, 0.036% active. AID 504651; in the data active = potentiation above about 30%; note: 0% is about no effect
TRHR agonist: TRH receptor (human) agonism. P34981. TRHR cells, calcium flux fluo-8, FDSS agonist mode. activation, % at 2 µM. 360,000 tested, 0.18% active; note: 0% is about no effect
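TRHR-expressing cells, plated overnight in medium with 10% serum, were loaded with fluo-8 calcium dye at room temperature. After a 10 s baseline, library compound was pin-added and calcium release was recorded kinetically (ex 480/em 530) as agonist response.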
D1 agonist: agonists of human D1 dopamine receptor | P21728 | HEK293 T-REx D1 cells, calcium flux, agonist mode | activation, % at 2 µM | 360,000 tested, 1% active; note: 0% is about no effect
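Tetracycline-induced HEK293 TREx D1 cells, force-coupled to calcium signalling, were dye-loaded with a no-wash calcium kit. Compound was pin-added after a 10 s baseline. Fluorescence was read kinetically at 1 cycle/s for 180 s, with calcium rises flagged as agonism.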
D1 antag: blocks dopamine activation of the human D1 receptor; HEK293 TREx D1 cells, calcium flux, dopamine EC80; stronger effect = lower value; activity change, negative = inhibition, % at 10 µM; 360,000 tested, 3.2% active; AID 504652; in the data active = activity change below about -30%; note: % is set by controls: 0 for no effect and ±100 for the full control effect
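Antagonism measured as reduced calcium response to an EC80 dopamine addition following 180 s compound pre-read; cells were inducible HEK293 Trex D1 plated overnight at 30 C, read kinetically at 1 cycle/sec.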
Active calls of the source: *; · = no result given. Cut-off read from the data, not from the text of the source, unless noted: active = activation above about 30%; inactive = the rest.

SMILES | Glioma ERSR ind | TRHR enhancer | D1 PAM | TRHR agonist | D1 agonist | D1 antag
COc1ccc(OCCOC(=O)c2ccc(F)c(S(=O)(=O)N3CCOCC3)c2)cc1 | -4% | -1 | -7 | 0 | 14 | -64*
Cc1csc(NC(=O)CSc2ccc(-c3ccccn3)nn2)n1 | -2% | 2 | 1 | -1 | -3 | -98*
CCOc1ccc(S(=O)(=O)NCCC(=O)N(C)CC(=O)Nc2ccc(OC)cc2)cc1 | -5% | 15 | -11 | 0 | 2 | -43*
COc1ccc(Cn2ccc3nc(C)c(C(=O)N4CCN(c5ccc(OC)cc5)CC4)cc3c2=O)cc1 | 0% | -7 | -6 | 0 | 27 | -7
C[C@H](CN1c2ccccc2Sc2cccnc21)N(C)C | -3% | · | · | · | · | ·
Cc1ccc(NC(=O)CN(C)C(=O)CSc2nc3ccccc3c(=O)n2Cc2ccco2)cc1 | -2% | 1 | -2 | 0 | 3 | -33*
O=[N+]([O-])c1ccc(OCCCCN2CCc3ccccc3C2)cc1 | -3% | -7 | -8 | 1 | 8 | -63*
COc1ccc(NS(=O)(=O)c2ccc(N3CCCCC3)c(N)c2)cc1 | 0% | -7 | -7 | 2 | 26 | -22
CC1(CC(=O)N/N=C/c2ccc(OCc3ccc(Cl)cc3Cl)cc2)OCCCO1 | -2% | -6 | -8 | 0 | 4 | -31*
Cc1nnc(SCC(=O)NCC2COc3ccccc3O2)s1 (stereo not given) | -3% | 3 | -4 | 0 | 0 | -31*
CC1CCN(C2CCN(C(=O)c3ccccc3F)CC2)CC1 | -8% | -1 | -2 | 1 | 0 | -82*
CCCC[C@H]1CCCO[C@@](C(=O)NCc2cc(C)n(C)n2)(C(F)(F)F)C1 | -5% | · | · | · | · | ·
Cc1ccc(CSc2oc(-c3ccco3)nc2S(=O)(=O)c2ccc(Br)cc2)cc1 | -4% | -8 | 0 | 2 | 15 | -35*
CSc1ccc(S(=O)(=O)NCCOc2ccccc2C)cc1 | 0% | -3 | -7 | 0 | 9 | -31*
O=C(CCN1C(=O)c2ccccc2C1=O)Nc1ccc(S(=O)(=O)N2CCOCC2)cc1 | -2% | 3 | -1 | 0 | 1 | -12
O=C(O)c1ccc(CN2C(=O)CSC2=S)cc1 | 0% | -5 | -8 | 3 | 31* | 12
O=C(CN1C(=O)NC2(CCCC2)C1=O)OCc1cc(=O)n2cc(Br)ccc2n1 | 5% | -1 | -5 | 0 | 0 | 6
CC1(C(=O)NS(=O)(=O)C2CC2)CCCN(C(=O)C2(c3ccc(Cl)cc3)CCCC2)C1 (stereo not given) | -4% | · | · | · | · | ·
Cc1cccc(N2CCN(C(=O)CCN3C(=O)C4C5C=CC(C5)C4C3=O)CC2C)c1 (stereo not given) | -1% | -5 | 1 | 0 | 1 | -21
O=C(COC(=O)COc1ccc(Cl)cc1)Nc1ccc(N2CCOCC2)cc1 | -1% | -1 | -2 | -3 | 7 | -28
CC(C)(C)[C@H]1C=C(C(N)=O)O[C@@H](OCc2ccc(CO)cc2)C1 | 2% | -6 | 2 | 0 | -3 | -31*
COCCNc1nc(-c2cc(C)n(CCc3ccc(OC)cc3)c2C)cs1 | -4% | -4 | -3 | 1 | 1 | -7
CCN(CC)C(=O)COc1ccc(N(C)S(=O)(=O)c2ccc(NC(C)=O)cc2)cc1 | -2% | -4 | -7 | 1 | 2 | -38*
Clc1ccc(/C=C/c2ncc3ccccn23)cc1 | 2% | 8 | -1 | 1 | 5 | 16
CCCCOC(=O)c1c(N)n(-c2ccc(OC)cc2OC)c2nc3ccccc3nc12 | -5% | -11 | -3 | 0 | -1 | -4
SMILES | Glioma ERSR ind | TRHR enhancer | D1 PAM | TRHR agonist | D1 agonist | D1 antag
Cc1cc2c(c(=O)n1CCN(C)C)C(c1ccncc1)C(C#N)=C(N)O2 (stereo not given) | -3% | 1 | -5 | 1 | -1 | -9
O=[N+]([O-])c1cc(Cl)c2cccnc2c1O | -2% | 2 | -3 | 6 | 30* | -12
CC1(C)CN=c2s/c(=C\c3ccc(Cl)cc3)c(=O)n2C1 | -5% | 5 | -7 | 2 | 33* | 8
CCOC(=O)C1CCN(C(=O)COC(=O)/C=C/c2ccc([N+](=O)[O-])cc2)CC1 | -1% | · | · | · | · | ·
O=C(N/N=C/c1ccco1)c1cc(-c2ccc3ccccc3c2)n[nH]1 | -14% | -1 | 43* | 0 | 0 | 0
CN1CCN(/N=C/c2ccc(-c3ccccc3)cc2)CC1 | 2% | -1 | -6 | -1 | 72* | -76*
O=C(CCc1ccccc1)N1CCN(c2ccccc2F)CC1 | -3% | -2 | 2 | 0 | 0 | -9
O=C(CN1C(=O)S/C(=C\C=C\c2ccccc2)C1=O)N1CCOCC1 | -4% | 4 | 8 | 1 | 0 | -40*
COc1ccc(C2CC(c3ccc4ccccc4c3)=NN2C(=O)CNC2CCCCC2)cc1 (stereo not given) | -11% | 5 | 1 | 0 | 32* | 17
CC(C)Oc1ccc(-c2nc(-c3cccnc3)no2)cc1 | -7% | · | · | · | · | ·
CCCCn1cc(S(=O)(=O)c2ccc(OC)cc2)c(=O)c2cc(F)c(F)cc21 | 0% | 3 | 0 | -1 | -1 | -39*
NNC(=O)c1[nH]c(-c2ccccc2)cc1-c1ccccc1 | 3% | -6 | -1 | -1 | 5 | 5
CCC(=O)N1CCCC(C(=O)c2ccc(-c3ccccc3)cc2)C1 (stereo not given) | 2% | 0 | -6 | 0 | 5 | -30*
CC(O)CCCCn1c(=O)c2c(ncn2C)n(C)c1=O (stereo not given) | -5% | · | · | · | · | ·
CCOc1ccc(S(=O)(=O)Nc2cccc(N(C)S(C)(=O)=O)c2)cc1 | 2% | -1 | -6 | 0 | 23 | -39*
O=C(CN1CCN(C2CCCCC2)CC1)c1ccc2cc[nH]c2c1 | -2% | -2 | 4 | 0 | 1 | -36*
CC(=O)c1c(Cl)nc2cccc3c2c1-c1ccccc1C3=O | -4% | 34* | 2 | 0 | 6 | 7
O=C(Cn1c(=O)n(CC2CCCO2)c(=O)c2ccccc21)Nc1cccc(Cl)c1 (stereo not given) | -4% | -7 | -1 | 0 | 3 | 0
COc1ccc(NC(=O)c2cc(OC)c(OC)c(OC)c2Br)cc1OC | -6% | 39* | -5 | 0 | 3 | -11
CSc1cccc(NC(=O)C2CCN(S(=O)(=O)c3ccc4c(c3)CCCN4C(=O)C3CCC3)CC2)c1 | -1% | -5 | -4 | 0 | 3 | -48*
COc1ccccc1N1CCN(C2CCCN(Cc3c(F)cccc3F)C2)CC1 (stereo not given) | -3% | -1 | -7 | 0 | 3 | -14
CCN(CC)CCOC(=O)c1ccc(NC(=O)CCCN2C(=O)/C(=C/c3cccs3)SC2=S)cc1 | -6% | 0 | -22 | 2 | 10 | -77*
COc1ccc(CCNC(=O)c2cc(-c3ccc(C)cc3O)n[nH]2)cc1OC | -3% | 28 | -4 | 0 | 4 | -1
